Test results: PubChem BioAssay (Tox21)
Active and inactive are the calls of the source. The call rests on the fitted dose curve; in most records, active means well fitted curve in the direction sought with a large enough effect in the repeat runs; inconclusive means weak or mixed curves; inactive means flat fitted curve, though single readings scatter.

Experiment: qHTS assay to test for compound auto fluorescence at 535 nm (green) in HEK293 cell free culture (AID 720682)
Details: cell-free medium, green autofluorescence 485/535 nm; series mostly up to 91.3 µM
Summary of the method: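 Measurement is a direct plate read of green fluorescence (485 nm in, 535 nm out) after compound addition to serum-supplemented DMEM lacking cells, with fluorescein used to express intensities.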
With `CC(=O)CCc1ccc(O)cc1` the outcome was “inactive”. For `NC(=O)c1ncn([C@@H]2O[C@H](CO)[C@@H](O)[C@H]2O)c1N`, the outcome was “inactive”. In the case of `c1ccc(SCCSc2ccccc2)cc1`, the outcome was “inactive”. With `CC(C)[N+](C)(C)CC(O)COc1cccc2ccccc12` (stereo not given) the outcome was “inactive”. For `C=C(C)[C@H]1CC=C(C)CC1`, the outcome was “inactive”. For `CSc1nc(NC2CC2)nc(NC(C)(C)C)n1`, the outcome was “inactive”. In the case of `CC(O)CN(CCCN(C)C)CCCN(C)C` (stereo not given), the outcome was “inactive”. With `COC[C@H](c1ccc(C(F)(F)F)cc1)N1CCN(C2(C)CCN(C(=O)c3c(C)ncnc3C)CC2)C[C@H]1C` the outcome was “inactive”. For `OCCN1C[C@H](O)[C@@H](O)[C@H](O)[C@H]1CO`, the outcome was “inactive”. For `[O-][N+](=Nc1ccccc1)c1ccccc1`, the outcome was “inactive”. For `O=[N+]([O-])c1ccc(Oc2ccc([N+](=O)[O-])cc2)cc1`, the outcome was “inactive”. In the case of `OCC(O)[C@@H](O)[C@H](O)[C@H](O)CO[C@H]1O[C@H](CO)[C@@H](O)[C@H](O)[C@H]1O` (stereo not given in full), the outcome was “inactive”. For `CC(C)c1cccc(O)c1`, the outcome was “inactive”. In the case of `CO`, the outcome was “inactive”. In the case of `COc1cccc(Br)c1`, the outcome was “inactive”. In the case of `CCc1cc(S(=O)(=O)O)c2cc(C(C)C)cccc1-2`, the outcome was “inactive”. In the case of `O=C(O)C(O)[C@H](O)[C@@H](O)[C@H](O)[C@H](O)CO` (stereo not given in full), the outcome was “inactive”. With `CCCCCCCCC=O` the outcome was “inactive”. In the case of `C=C(C)C(=O)NCCCN(C)C`, the outcome was “inactive”. For `CC(C)(O)C(=O)c1ccc(OCCO)cc1`, the outcome was “inactive”. For `N#CCN(CC#N)CCN(CC#N)CC#N`, the outcome was “inactive”. For `CC/C=C\CCCCO`, the outcome was “inactive”. For `COc1cccc(OC)c1`, the outcome was “inactive”. In the case of `CCCCCCOC(=O)c1ccccc1O`, the outcome was “inactive”. With `CC(C)N1C(=O)c2ccccc2C1=O` the outcome was “inactive”.
